Source: PubChem (National Center for Advancing Translational Sciences (NCATS))
Many of the other results were omitted from the sample, so hits are more common in it than they were.
Pf Dd2 growth – blocks in vitro growth of P. falciparum Dd2. P. falciparum Dd2 growth, SYBR Green, 72 h. Potency, µM (titrated, usually from 28.9 µM), for the others: at the highest dose activity, negative = inhibition, usual class: inhibitors. 120,000 compounds, 4.3% hits; active = well fitted inhibition curve with a large enough effect;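 also: plate controls were DMSO vehicle for no effect and reference drug for full effect; nearly all actives have a fitted effect of over 65% in size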
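Infected erythrocytes (Dd2, 0.3% parasitemia, 2.5% hematocrit final) are added to compound in RPMI-1640/Albumax II medium, grown 72 h at 37C in low oxygen, then lysed with saponin/Triton-X containing SYBR Green and read by fluorescence.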
The depositor's hits bear a star; i = inactive; [ ] = another dose, or the depositor's remark. Potency is read from the fitted curve at half-maximal effect.

SMILES	Pf Dd2 growth
CC(C)CN1C(=O)c2cccn2CC1CNC(=O)CC1CCCC1 (stereo not drawn)	-12%
Cc1ccc(OCc2nc(C3CCCCN3C(=O)c3ccn[nH]3)no2)cc1 (stereo not drawn)	-13%
Cc1nc(-c2ccccc2)cc([C@H]2CN3CC[C@H]2C[C@@H]3CN(Cc2ccco2)Cc2ccco2)n1	1.1µM*
COc1cc(CN2CCC3(CC2)CN(c2ccncn2)CC3CO)ccc1F (stereo not drawn)	-13%
O=C(c1cc(F)ccc1F)N1CCC(N2CC3CC(C2)[C@H]2CCCC(=O)N2C3)CC1 (stereo partly drawn)	-15%
Cn1nc(-c2ccc3ccccc3c2)cc1[C@H]1CN2CC[C@H]1C[C@@H]2CNC(=O)NCc1ccccc1	7.9µM*
COCCNC(=O)[C@H]1CN2CCC1C[C@@H]2Cn1cc(-c2cccc(N)c2)nn1 (stereo partly drawn)	-9%[44.1 µM]
COc1ccc(C(=O)N[C@@H]2CCC[C@@H]2C(=O)N(C)C)cc1	14%
CCN(CC)C(=O)c1sc2c(c1C)c(=O)n(-c1ccccc1)c(=O)n2Cc1cc(=O)n2ccccc2n1	16%
CCOc1ccccc1C(=O)N1CCN(C(=O)c2nnn3c2COC(c2ccc(Cl)cc2)C3)CC1 (stereo not drawn)	-9%
Cc1ccc(C2CCN(C(=O)Nc3ccc(Cl)cc3)C2)cc1 (stereo not drawn)	i
CN(C)c1ccc(C(=O)N2CC[C@@H](CC(=O)O)[C@@H](CCN3C[C@@H]4C[C@H](C3)c3cccc(=O)n3C4)C2)cc1	-15%
CN1CCC(C(=O)N2Cc3ccccc3CC3(CCN(Cc4cccnc4)C3)C2)CC1 (stereo not drawn)	-24%
O=C(NC[C@H]1OC[C@@H](NCc2ccccc2O)[C@@H]1O)c1ccc(F)cc1	-25%[44.1 µM]
O=C(CCNc1c(-c2ccccc2)nc2cnccn12)NC1CCCC1	i
O=C(NCc1csc2c1CCCC2)C(c1cccnc1)N1CCOCC1 (stereo not drawn)	-5%
COc1ccc(CSc2nc3ccncc3n2CC(=O)Nc2cc(C)cc(C)c2)cc1	49%
CN1C(=O)CC(C(=O)O)C12CCN(Cc1ccc(CCC(C)(C)O)cc1)CC2 (stereo not drawn)	12%
O=C(C1CCCCC1)N1[C@H]2CC[C@@H]1c1cnc(-c3ccc(F)cc3)nc1C2	i
CC(=O)N1CCCCC1c1nc(-c2ccccc2)n[nH]1 (stereo not drawn)	-2%
c1ccc(-c2nc(-c3cnccn3)no2)c(OC2CNC2)c1	-16%
Cc1ccc(NC(=O)C2CCN(c3cn[nH]c(=O)c3)C2)cc1 (stereo not drawn)	2%
CCOc1ccc(NC(=O)N2CCC(CC(=O)NCc3ccccc3)C2)cc1 (stereo not drawn)	i
O=C1NCc2ccccc2CC12CCN(Cc1cc(O)ccc1[N+](=O)[O-])C2 (stereo not drawn)	0%
COCC1CN(C)CC12CCN(C(=O)Cc1ccc(OC)c(Cl)c1)CC2 (stereo not drawn)	i
SMILES	Pf Dd2 growth
CCS(=O)(=O)Nc1ccc(C(=O)N[C@H]2C[C@@H](C(=O)OC)N(C)C2)cc1	14%
Cc1nc2ccc(C(=O)N3CCSCC3)cc2nc1C	-18%
COc1cccc(NC(=O)N2CCCC(Cn3c(C)nc4cccnc43)C2)c1 (stereo not drawn)	i
Cn1cc(CCC(=O)Nc2ccc3c(c2)C(=O)N2CCC[C@H]2C(=O)N3)c2ccccc21	-9%
COc1cc(NC(=O)c2c(OC)cc(=O)n3c2CCCC3)cc(OC)c1	61%
CN1CCc2c(sc(NC(=O)CSc3ccccc3)c2-c2nc3ccccc3s2)C1	11µM*
CCc1ccccc1NC(=O)Cn1cc(C(=O)c2ccncc2)c(=O)c2cc(C)ccc21	i
Cn1cc(Cl)cc1C(=O)N1CCC2(CCCN(C3CCCC3)C2=O)C1 (stereo not drawn)	-25%
C=CCN(C)C[C@H]1CN2CC[C@H]1C[C@@H]2CNS(=O)(=O)c1ccc(C)cc1	11µM*
Cc1cc2c(c(=O)n(-c3ccccc3)c(=O)n2CC(=O)Nc2ccccc2F)n1C	-6%
CC(C)N(Cc1ccccc1)Cc1nnc2cc(-c3nc(-c4ccccc4)no3)ccn12	i
COc1cccc(C(=O)N2CCCC(c3nn(-c4ccc(Cl)cc4)c(=O)[nH]3)C2)c1 (stereo not drawn)	-21%
Cc1cccc(NC(c2ccccc2C)c2ccc3ccc(C)nc3c2O)n1 (stereo not drawn)	5µM*
O=C(NC1CCCN(c2cc(N3CCCC3)ncn2)C1)c1ccsc1 (stereo not drawn)	-14%[5.79 µM]
CCS(=O)(=O)Nc1ccc(C2(C(=O)NCc3ccc4c(c3)OCO4)CCCCC2)cc1	11µM*
CCOc1ccccc1CN1CCC[C@H]1C(=O)N1CCCCCCNC(=O)CC1	6.3µM*
CCN1C(=O)c2ccccc2S(=O)c2ccc(C(=O)N3CCN(c4ccccc4OC)CC3)cc21 (stereo not drawn)	5µM*
COc1cccc(C(=O)N2CCC(c3nn(-c4ccc(F)cc4)c(=O)[nH]3)CC2)c1	i
COC(=O)c1cc(CN2CCCC3(CCNC3)C2)ccc1O (stereo not drawn)	-17%
N#Cc1cccc(NC(=O)CN2C(=O)NC(c3ccc(Cl)cc3)C3=C2COC3=O)c1 (stereo not drawn)	-24%
CCc1noc(-c2cccn3c(CNC(=O)C(C)c4ccccc4)nnc23)n1 (stereo not drawn)	i
C=CCn1cc2c3c(cccc31)[C@H](CC(C)C)N[C@H](C(=O)NC1CCC1)C2	13µM*
Cc1nc(-c2cccs2)cc([C@H]2CN3CC[C@H]2C[C@@H]3COC(=O)NC2CCCCC2)n1	i
c1ccc(-c2nc(-c3ccncc3)no2)c(OC2CCNC2)c1 (stereo not drawn)	13µM*
Cc1nc(-c2ccc(N(C)C)cc2)cc([C@H]2CN3CC[C@H]2C[C@@H]3CNC(=O)C(C)(C)C)n1	7.1µM*
SMILES	Pf Dd2 growth
CN(C)c1nc(-c2ccccc2)nc2c1CCN(C(=O)C1CC1)C2	-11%
CCOC(=O)c1c(C)oc2nc(C)nc(NCC3CCN(Cc4cccc(Cl)c4)CC3)c12	-18%
COCCN1C(=O)c2ccccc2C(C(=O)Nc2ccc(NC(C)=O)cc2)C12CCCCC2 (stereo not drawn)	-19%
O=C(CC1CCCN(c2cnn(CC3CC3)c(=O)c2)C1)NCCN1CCOCC1 (stereo not drawn)	27%
O=C(C1CC1)N1CCN(Cc2ccccc2)CC(O)C1 (stereo not drawn)	11%
Cc1ccc(C(=O)CSc2nc3cc(C(=O)NC4CCCC4)ccc3c(=O)n2CC2CCCO2)c(C)c1 (stereo not drawn)	-3%
C[S+](=O)([O-])c1ccc(-c2nccc3c(=O)cc(-c4cccnc4)oc23)cc1	-8%[44.1 µM]
COc1ccc(C(=O)NC(C(=O)NC2CC2)C2CCN(C(C)=O)CC2)cc1 (stereo not drawn)	3%
CCn1cc(S(=O)(=O)c2ccc(OC)cc2)c(=O)c2cc(F)c(N3CCCCCC3)cc21	-24%
CC(C)(C)OC(=O)N1CCC(c2c(C(=O)NCCCN3CCc4ccccc4C3)cnn2-c2ccccc2)CC1	8.9µM*
COC(=O)C1=CN(CC(=O)NCc2ccc(OC)cc2)S(=O)(=O)N=C1C	23%
O=C(CCc1c[nH]c2ccccc12)N1[C@H]2CC[C@@H]1c1cnc(-c3ccccc3)nc1C2	-19%
COCCN1C(=O)c2ccccc2C(C(=O)Nc2cc(C)ccc2OC)C12CCCCC2 (stereo not drawn)	10µM*
Cc1cnc(C2CC2)n1C1CCN(C(=O)NC(C)C)CC1	-14%
CN1CCN(C(=O)c2ccc(-c3ccc(N4CCSCC4)nc3)cc2)CC1	i
COc1ccc(-c2cc([C@H]3CN4CC[C@H]3C[C@@H]4CNS(=O)(=O)c3ccc(Cl)cc3)n(C)n2)cc1OC	0.63µM*
